# Measured values: PubChem BioAssay AID1159580 (chemical genetic matrix, 2015)
# Several values for one entry are separate records, joined by “and”; a condition that tells them apart may be missing. Identical values can stand only once. In all, about 5,500 compounds went through this assay and about 2,000 (36%) were called active. About 18% were inconclusive and are not listed. No stated cut-off is given here; in the data, active means normalized growth mostly below about 0.91 (no sharp cut-off); inconclusive means no clear call, values can overlap the other calls; inactive means mostly above about 0.92. Some of the results follow.
# Test: chemical genetic growth profiling, strain panel (AID 1159580);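 further: tested at 20 µM; growth read once vehicle control cultures reached saturation at 30 °C; 1 = growth at the plate median or of vehicle wells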
# Conditions: S. cerevisiae deletion strains, growth OD
smiles,measurement,setting,value
C=C1C(=O)O[C@@H]2C[C@@]3(C)CCC[C@H](C)C3=C[C@H]12,normalized growth,"locus YAL013W, strain DEP1, stronger effect = lower value",0.933 (inactive)
same,normalized growth,"locus YAL021C, strain ccr4, stronger effect = lower value",0.849 (active)
same,normalized growth,"locus YAL026C, strain drs2, stronger effect = lower value",0.718 (active)
same,normalized growth,"locus YAL030W, strain snc1, stronger effect = lower value",0.882 (active)
same,normalized growth,"locus YBL061C, strain skt5, stronger effect = lower value",0.901 (active)
same,normalized growth,"locus YBR009C, strain hhf1, stronger effect = lower value",0.733 (active)
same,normalized growth,"locus YBR021W, strain FUR4, stronger effect = lower value",1.05 (inactive)
same,normalized growth,"locus YBR023C, strain chs3, stronger effect = lower value",0.886 (active)
same,normalized growth,"locus YBR171W, strain sec66, stronger effect = lower value",0.837 (active)
same,normalized growth,"locus YBR229C, strain ROT2, stronger effect = lower value",0.943 (inactive)
same,normalized growth,"locus YBR231C, strain swc5, stronger effect = lower value",0.572 (active)
same,normalized growth,"locus YBR279W, strain paf1, stronger effect = lower value",0.88 (active)
same,normalized growth,"locus YCL011C, strain gbp2, stronger effect = lower value",0.822 (active)
same,normalized growth,"locus YCL016C, strain dcc1, stronger effect = lower value",0.849 (active)
same,normalized growth,"locus YCL029C, strain bik1, stronger effect = lower value",0.949 (inactive)
same,normalized growth,"locus YCL061C, strain MRC1, stronger effect = lower value",0.881 (active)
same,normalized growth,"locus YCL069W, strain vba3, stronger effect = lower value",0.876 (active)
same,normalized growth,"locus YCR088W, strain abp1, stronger effect = lower value",0.896 (active)
same,normalized growth,"locus YDL005C, strain med2, stronger effect = lower value",0.937 (inactive)
same,normalized growth,"locus YDL035C, strain GPR1, stronger effect = lower value",0.895 (inactive)
same,normalized growth,"locus YDL040C, strain nat1, stronger effect = lower value",0.899 (active)
same,normalized growth,"locus YDL074C, strain BRE1, stronger effect = lower value",0.72 (active)
same,normalized growth,"locus YDL101C, strain DUN1, stronger effect = lower value",0.85 (active)
same,normalized growth,"locus YDL134C, strain PPH21, stronger effect = lower value",0.848 (active)
same,normalized growth,"locus YDL185W, strain tfp1, stronger effect = lower value",0.94 (inactive)
same,normalized growth,"locus YDL192W, strain arf1, stronger effect = lower value",0.758 (active)
same,normalized growth,"locus YDR001C, strain nth1, stronger effect = lower value",0.897 (active)
same,normalized growth,"locus YDR069C, strain doa4, stronger effect = lower value",0.779 (active)
same,normalized growth,"locus YDR101C, strain arx1, stronger effect = lower value",0.945 (inactive)
same,normalized growth,"locus YDR137W, strain rgp1, stronger effect = lower value",0.267 (active)
same,normalized growth,"locus YDR150W, strain NUM1, stronger effect = lower value",0.925 (inactive)
same,normalized growth,"locus YDR159W, strain sac3, stronger effect = lower value",0.71 (active)
same,normalized growth,"locus YDR162C, strain NBP2, stronger effect = lower value",0.699 (active)
same,normalized growth,"locus YDR195W, strain ref2",1.16 [resistant] (active)
same,normalized growth,"locus YDR297W, strain sur2, stronger effect = lower value",0.855 (active)
same,normalized growth,"locus YDR318W, strain mcm21, stronger effect = lower value",0.814 (active)
same,normalized growth,"locus YDR334W, strain swr1, stronger effect = lower value",0.442 (active)
same,normalized growth,"locus YDR335W, strain msn5, stronger effect = lower value",0.875 (active)
same,normalized growth,"locus YDR388W, stronger effect = lower value",0.869 (active)
same,normalized growth,"locus YDR392W, strain spt3, stronger effect = lower value",0.127 (active)
same,normalized growth,"locus YDR502C, strain sam2, stronger effect = lower value",0.833 (active)
same,normalized growth,"locus YEL003W, strain gim4, stronger effect = lower value",0.715 (active)
same,normalized growth,"locus YEL037C, strain rad23, stronger effect = lower value",0.907 (active)
same,normalized growth,"locus YEL061C, strain CIN8 (second series), stronger effect = lower value",0.88 (active)
same,normalized growth,"locus YEL061C, strain CIN8, stronger effect = lower value",0.916 (active)
same,normalized growth,"locus YER015W, strain faa2, stronger effect = lower value",0.855 (active)
same,normalized growth,"locus YER016W, strain bim1, stronger effect = lower value",0.911 (active)
same,normalized growth,"locus YER110C, stronger effect = lower value",0.836 (active)
same,normalized growth,"locus YER111C, strain swi4, stronger effect = lower value",0.911 (inactive)
same,normalized growth,"locus YER155C, strain BEM2 (second series), stronger effect = lower value",0.585 (active)
same,normalized growth,"locus YER155C, strain BEM2, stronger effect = lower value",0.71 (active)
same,normalized growth,"locus YER167W, strain BCK2, stronger effect = lower value",0.906 (inactive)
same,normalized growth,"locus YFR010W, strain ubp6, stronger effect = lower value",0.862 (active)
same,normalized growth,"locus YGL078C, strain dbp3, stronger effect = lower value",0.981 (inactive)
same,normalized growth,"locus YGL086W, strain mad1, stronger effect = lower value",0.89 (active)
same,normalized growth,"locus YGL167C, strain pmr1, stronger effect = lower value",0.848 (active)
same,normalized growth,"locus YGL173C, strain kem1, stronger effect = lower value",0.888 (active)
same,normalized growth,"locus YGL227W, strain vid30, stronger effect = lower value",0.912 (active)
same,normalized growth,"locus YGL240W, strain doc1, stronger effect = lower value",0.599 (active)
same,normalized growth,"locus YGL248W, strain PDE1, stronger effect = lower value",0.799 (active)
same,normalized growth,"locus YGL253W, strain hxk2, stronger effect = lower value",0.742 (active)
same,normalized growth,"locus YGR135W, strain pre9, stronger effect = lower value",0.801 (active)
same,normalized growth,"locus YGR252W, strain gcn5, stronger effect = lower value",0.864 (inactive)
same,normalized growth,"locus YHR013C, strain ard1, stronger effect = lower value",0.616 (active)
same,normalized growth,"locus YHR027C, strain rpn1, stronger effect = lower value",0.874 (active)
same,normalized growth,"locus YHR030C, strain SLT2, stronger effect = lower value",0.927 (inactive) and 1.01 (inactive)
same,normalized growth,"locus YHR079C, strain IRE1 (second series), stronger effect = lower value",0.936 (inactive)
same,normalized growth,"locus YHR079C, strain IRE1, stronger effect = lower value",0.986 (inactive)
same,normalized growth,"locus YHR094C, strain hxt1, stronger effect = lower value",0.942 (inactive)
same,normalized growth,"locus YHR129C, strain ARP1, stronger effect = lower value",0.852 (active)
same,normalized growth,"locus YHR142W, strain chs7, stronger effect = lower value",0.787 (active)
same,normalized growth,"locus YHR200W, strain rpn10, stronger effect = lower value",0.876 (active)
same,normalized growth,"locus YIL066C, strain RNR3, stronger effect = lower value",0.756 (active)
same,normalized growth,"locus YIL073C, strain SPO22, stronger effect = lower value",0.717 (inactive)
same,normalized growth,"locus YIL125W, strain kgd1, stronger effect = lower value",0.953 (inactive)
same,normalized growth,"locus YIR030C, strain dcg1, stronger effect = lower value",0.903 (active)
same,normalized growth,"locus YJL092W, strain hpr5, stronger effect = lower value",0.904 (active)
same,normalized growth,"locus YJL095W, strain BCK1 (second series), stronger effect = lower value",0.894 (active)
same,normalized growth,"locus YJL095W, strain BCK1, stronger effect = lower value",0.753 (active) and 1.01 (inactive)
same,normalized growth,"locus YJL115W, strain asf1, stronger effect = lower value",0.88 (active)
same,normalized growth,"locus YJL129C, strain trk1, stronger effect = lower value",0.76 (active)
same,normalized growth,"locus YJL134W, strain LCB3, stronger effect = lower value",0.934 (inactive)
same,normalized growth,"locus YJL154C, strain vps35, stronger effect = lower value",0.921 (inactive)
same,normalized growth,"locus YJL164C, strain tpk1, stronger effect = lower value",0.809 (active)
same,normalized growth,"locus YJL166W, strain qcr8, stronger effect = lower value",0.654 (active)
same,normalized growth,"locus YJL168C, strain set2, stronger effect = lower value",0.951 (inactive)
same,normalized growth,"locus YJL187C, strain SWE1 (second series), stronger effect = lower value",0.875 (inactive)
same,normalized growth,"locus YJL187C, strain SWE1, stronger effect = lower value",0.903 (active)
